Experimental findings from PubChem BioAssay (NCATS) are described below.

Inconclusive results are not listed. A call without a number means that no potency is given here. Calls of active or inactive are those of the source. The call rests on the fitted dose curve; in most records, active means well fitted inhibition curve with a large enough effect; inconclusive means small, poorly fitted or top-dose-only effect; inactive means flat fitted curve, though single readings scatter.

The target of this assay is Calcium and integrin-binding protein 1 (Homo sapiens) (UniProt Q99828). The assay can be described thus: Primary qHTS for Identification of Calcium Integrin Binding Protein 1 (CIB1) Competitor (AID 1508620). Further: top concentration of the series differs between compounds. The note with it: CIB1-GST / FITC-alphaIIb peptide fluorescence polarization; series mostly up to 114 µM. The method in brief: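 Fluorescence polarization competition: GST-tagged CIB1 (1 uM final) preincubated with compound 15 min at room temperature, then FITC-labelled alphaIIb peptide (100 nM final) added. After 15 min at room temperature, polarization read at Ex 480/Em 540.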
Chain of Calcium and integrin-binding protein 1 (Homo sapiens) (Q99828 whole entry, looked up): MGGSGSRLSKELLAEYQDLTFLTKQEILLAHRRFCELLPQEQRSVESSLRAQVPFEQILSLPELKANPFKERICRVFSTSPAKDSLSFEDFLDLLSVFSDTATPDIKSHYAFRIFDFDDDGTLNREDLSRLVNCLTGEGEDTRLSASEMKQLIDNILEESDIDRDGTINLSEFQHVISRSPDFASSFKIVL
In general terms: In qHTS, concentration-response curves come from the screen itself.
`Cc1cc(C)nc(NC(=S)N2CCN(c3cc(C#N)cc(C#N)c3)CC2)c1`: the Potency result was “inactive”.
As for `Cn1c(SCC(=O)c2cc3ccccc3o2)nnc1-c1ccccc1`, the entry is “inactive”; as for `Cc1cc(C)nc(NC(=S)N2CCN(c3cc(Cl)c(Cl)cc3Cl)CC2)c1`, “inactive”.
As for `Fc1ccccc1-c1nc(-c2ccccc2)no1`, the entry is “inactive”; as for `NC(=O)c1ccc(C[C@H](C(=O)O)N2C(=O)c3ccc(C(=O)O)cc3C2=O)cc1`, “inactive”.
As for `CCOC(=O)C1CCN(C(=O)C(C)(C)NC(=O)Nc2cccc(OC)c2)CC1`, the entry is “inactive”.
With `O=C(O)c1ccc(O)c2ncc(N3CCCN(CCc4ccncc4)CC3)cc12`, the Potency result was “inactive”.
On to `Cc1cc(C)n2ncc(C(=O)Nc3ccncc3)c2n1`, for which the Potency entry was “inactive”.
As for `N#CN1CCC(NC(=O)c2cccc(C(F)(F)F)c2)CC1`, the entry is “inactive”; as for `C=Cc1ccc(C(=O)N2CCCC(CCC(=O)N3CCN(c4ccccn4)CC3)C2)cc1` (stereo not drawn), “inactive”; as for `COc1ccc(-c2ccc(Nc3nc(-c4ccncc4)nc4ccccc34)cc2F)cc1F`, “inactive”.
As for `CC(C)(C)OC(=O)NCc1nnc(C(C(=O)OCc2ccccc2)c2ccccc2)s1` (stereo not drawn), the entry is “inactive”; as for `O=C1Nc2ccccc2/C1=C\c1ccc(O)c(F)c1`, “inactive”; as for `Nc1ccc(C(=O)Nc2ccc(-c3nc4ccccc4[nH]3)cc2)cc1Cl`, “inactive”.
In the case of `Cc1cc(C)nc(NC(=S)N2CCN(c3cccc4[nH]ccc34)CC2)c1`, the Potency result is “inactive”.
On to `COc1ccc(-c2nc3cccc(OC)c3c(=O)n2Cc2ccccc2)cc1COc1ccc(NC(C)=O)cc1`, for which the Potency result is “inactive”.
For `Cc1cccc(N2CCN(C(=S)Nc3cc(C)ccn3)CC2)c1`, the Potency result is “inactive”.
As for `COc1ccc(OCc2nnc3n2N=C(c2ccccc2)CS3)cc1`, the entry is “inactive”.
On to `O=C1Nc2ccccc2/C1=C\c1ccc([N+](=O)[O-])cc1`, for which the Potency entry is “inactive”.
Regarding `CC(=O)Nc1sc2c(c1-c1ccc3nsnc3c1)CCNC2`, the Potency entry was “inactive”.
As for `COc1ccnc(NC(=S)N2CCN(c3cccc(Cl)c3Cl)CC2)c1`, the entry is “inactive”; as for `O=S(=O)(NCC1CCC(NS(=O)(=O)c2c(F)cccc2F)CC1)c1ccc2c(c1)OCCO2` (stereo not drawn), “inactive”.
As for `COc1cc(O)c(C(CC(=O)N2CCC(C)CC2)c2ccc(OC)c(OC)c2)c(OC)c1` (stereo not drawn), the entry is “inactive”.
